Screening data: PubChem, several laboratories
PAX8 reporter = lowers PAX8-driven luciferase in RMG-I cells. 360,000 tested, 1.2% active. inhibition, % at 12.6 µM. AID 652154. RMG-I TPO-luciferase reporter, SteadyGlo, 24 h;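 active means mean replicate inhibition at least 60% with every replicate also reaching 60%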;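 further: luciferase light reporting Pax8 driven TPO promoter activity; plate controls were median of neutral control wells for no effect and mitoxantrone controls for full effect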
EBV LMP1 NFkB = inhibitors of Epstein-Barr LMP1-induced NF-kappaB reporter; LMP1-induced NF-kappaB luciferase reporter cells, luminescence; inhibition, % at 12.5 µM; 350,000 tested, 0.69% active; in the data active means inhibition above about 41%;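 further: 0% = neutral control wells and 100% = reference inhibitor control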
Peg3 promoter = inhibitors of Peg3 promoter; HeLa PEG-Prom luciferase reporter, luminescence, overnight; inhibition, % at 20 µM; 360,000 tested, 1.7% active;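 active means inhibition of at least 50% at 20 µM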
Shn3 inh set2 = Schnurri-3 reporter inhibition in Clone20 osteoblasts | Clone20 osteoblast Shn3 3'UTR firefly luciferase, 24 h | inhibition, % at 12.5 µM | 360,000 tested, 0.52% active | AID 588674;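 active means mean inhibition of at least 75% with every replicate also reaching 75%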;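 further: 0% = median of neutral control wells and 100% = pilot-screen positive control compound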
HIF-2a block = inhibitors of HIF-2a; 786-0 RCC cells HIF-2a reporter, luciferase luminescence, overnight; inhibition, % at 18.8 µM; 360,000 tested, 0.72% active; AID 624352;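 active means inhibition of the luminescence signal of 40% or more relative to plate controls, in a single-dose primary screen at 18.75 µM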
MITF TRPM1 inh = reduces MITF-dependent TRPM1 promoter luciferase signal | inhibition, % at 12.5 µM | 330,000 tested, 0.83% active | AID 488899 | SK-MEL-5 TRPM1 promoter luciferase, 24 h;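 active means mean inhibition across replicates of 60% or more, whatever share of single replicates reaches that level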
* = called active by the depositor. This is a sample that favours compounds with a hit; in the whole collection about 2.8% have one here.

For CCOC(=O)c1ccc(-[n+]2c(-c3ccccc3)cc(-c3ccccc3)cc2-c2ccccc2)cc1 the results were EBV LMP1 NFkB 38 and MITF TRPM1 inh 77*.
For c1ccc(CCCN2CCN(CCOC(c3ccccc3)c3ccccc3)CC2)cc1 the results were PAX8 reporter 22, EBV LMP1 NFkB 82*, Peg3 promoter 26, Shn3 inh set2 -5, HIF-2a block -5 and MITF TRPM1 inh -23.
`CC1OC(OC2C(O)CC(OC3C(O)CC(OC4CCC5(C)C(CCC6C5CCC5(C)C(C7=CC(=O)OC7)C(O)CC65O)C4)OC3C)OC2C)CC(O)C1O` (configuration not stated) gave PAX8 reporter -16, EBV LMP1 NFkB 62*, Peg3 promoter 107*, Shn3 inh set2 2, HIF-2a block 72* and MITF TRPM1 inh 70*.
Screening C=C1C(=O)OC2CC3(C)OC3CCC(C)=CC(OC(C)=O)C12 (configuration not stated) returned PAX8 reporter 95*, EBV LMP1 NFkB 55*, Peg3 promoter 95*, Shn3 inh set2 2, HIF-2a block 16 and MITF TRPM1 inh 70*.
`CCC(=O)N1[C@@H]2c3ccc(-c4ccc(F)cc4)c(=O)n3C[C@H]1[C@H](CO)[C@H]2C(=O)OC` gave PAX8 reporter -3.
Screening N#Cc1ccc(-c2ccc([C@H]3[C@H]4CN(C(=O)Cc5ccccc5)CCCCN4[C@H]3CO)cc2)cc1 returned PAX8 reporter 6.
For Nc1cc(N2CCNCC2)c([N+](=O)[O-])cc1Cl the results were PAX8 reporter -4, EBV LMP1 NFkB -11, Peg3 promoter 6, Shn3 inh set2 5, HIF-2a block 13 and MITF TRPM1 inh -9.
`CN1CCC(N(C)c2nc(-c3ccc([N+](=O)[O-])cc3)nc3ccccc23)CC1` gave EBV LMP1 NFkB -118, Peg3 promoter 108*, Shn3 inh set2 -72, HIF-2a block -20 and MITF TRPM1 inh inconclusive.
Screening O=C(Cc1ccccc1)N1CCCCN2[C@H](C1)[C@H](c1ccc(-c3ccccc3)cc1)[C@@H]2CO returned PAX8 reporter 7.
CC1C(OC(=O)CCC(=O)NC(C)(C)CO)O[C@H]2OC3(C)CC[C@H]4[C@H](C)CCC1C24OO3 (some centres not stated) was read as PAX8 reporter 77*, EBV LMP1 NFkB -84, Peg3 promoter 32, Shn3 inh set2 84, HIF-2a block 9 and MITF TRPM1 inh 41.
`O=C(Cc1ccccc1)N1CCCCN2[C@@H](CO)[C@@H](c3ccc(C#Cc4ccccc4)cc3)[C@@H]2C1` gave PAX8 reporter -2.
For CCCNC(=O)N1[C@@H]2Cn3c(ccc(-c4cccc(C(=O)N(C)C)c4)c3=O)[C@H]1[C@@H](C(=O)O)[C@@H]2CO the results were PAX8 reporter -28.
O=C(N/N=C/C1C(=O)NC(=S)N(c2ccccc2)C1=O)c1cc(Br)c(O)c(Br)c1 (configuration not stated) was read as PAX8 reporter 12, EBV LMP1 NFkB 52*, Peg3 promoter 13, Shn3 inh set2 -14, HIF-2a block 15 and MITF TRPM1 inh 5.
For O=C(Cc1ccncc1)N1CCCCN2[C@H](CO)[C@@H](c3ccc(-c4ccncc4)cc3)[C@H]2C1 the results were PAX8 reporter 8.
For COC(=O)[C@H]1[C@H](CO)[C@H]2Cn3c(ccc(-c4ccccc4F)c3=O)[C@@H]1N2Cc1cccnc1 the results were PAX8 reporter -22.
O=C1NC(=O)N(C2CCCCC2)C(=O)C1C1c2ccccc2C(=O)N1Cc1ccccc1 (configuration not stated) was read as EBV LMP1 NFkB 78*, Peg3 promoter -2, Shn3 inh set2 30, HIF-2a block 7 and MITF TRPM1 inh 12.
`CC(=O)O/C(=C1\CC2C3CC=C4CC(OC(C)=O)CCC4(C)C3CCC2(C)C1=O)C(F)(F)F` (configuration not stated) gave PAX8 reporter -2, EBV LMP1 NFkB 18, Peg3 promoter 63*, Shn3 inh set2 61, HIF-2a block 6 and MITF TRPM1 inh 14.
Screening COC(=O)[C@H]1[C@H](CO)[C@H]2Cn3c(ccc(-c4cncnc4)c3=O)[C@@H]1N2S(=O)(=O)c1ccccc1C returned PAX8 reporter -3.
CCC(C)C1NC(=O)C2CCCN2C(=O)C(CC(C)C)OC(=O)CCNC(=O)C(C)N(C)C(=O)C(C(C)C)N(C)C1=O (configuration not stated) was read as PAX8 reporter 72*, EBV LMP1 NFkB -3, Peg3 promoter 27, Shn3 inh set2 72, HIF-2a block -4 and MITF TRPM1 inh -24.
For O=C(O)[C@@H]1[C@@H](CO)[C@@H]2Cn3c(ccc(-c4ccc(F)cc4)c3=O)[C@H]1N2CC1CCCCC1 the results were PAX8 reporter -5.
For CC(C)CC(NC(=O)CCCNC(=O)CCC(=O)OC1O[C@H]2OC3(C)CC[C@H]4[C@H](C)CCC(C1C)C24OO3)C(=O)O (some centres not stated) the results were PAX8 reporter 74*, EBV LMP1 NFkB -34, Peg3 promoter 31, Shn3 inh set2 83, HIF-2a block -3 and MITF TRPM1 inh 45.
`C=CCN1CC[C@]23c4c5ccc(O)c4OC2C(=O)CC[C@@]3(O)C1C5` (some centres not stated) gave PAX8 reporter 0, EBV LMP1 NFkB 9, Peg3 promoter -2, Shn3 inh set2 -12, HIF-2a block -3 and MITF TRPM1 inh -5.
`CC1(CCO)CC(C)(CCc2ccccc2)OO1` (configuration not stated) gave PAX8 reporter 41.
For C[C@@H]1CN(C2CCC(C#N)(c3ccc(F)cc3)CC2)CC[C@]1(C(=O)O)c1ccccc1 (some centres not stated) the results were PAX8 reporter -28, EBV LMP1 NFkB 79*, Peg3 promoter -1, Shn3 inh set2 6, HIF-2a block -1 and MITF TRPM1 inh 5.
Screening Cc1cc(C)c(N=Cc2c(O)[nH]c(=O)[nH]c2=O)c(C)c1 returned PAX8 reporter -12, EBV LMP1 NFkB 4, Peg3 promoter 51*, Shn3 inh set2 -27, HIF-2a block 8 and MITF TRPM1 inh 32.
